Article PMC5913336, “True equilibrium measurement of transcription factor-DNA binding affinities using automated polarization microscopy”

molecular target: D (Drosophila melanogaster, UniProt Q24533 127-229); assay: FP; 33 mM phosphate pH 7.0, 90 mM NaCl, 0.01% Tween 20, 0.1 mM DTT, 0.5% agarose; room temperature; details: tags: N-GST (pGEX-6P-1, kept); dsDNA, one strand shown
Sequence (Q24533 127-229): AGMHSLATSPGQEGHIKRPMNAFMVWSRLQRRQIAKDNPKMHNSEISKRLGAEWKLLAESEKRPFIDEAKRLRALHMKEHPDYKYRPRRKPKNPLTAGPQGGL

| Sequence | binding signal | Kd [nM] |
| --- | --- | --- |
| GACCATTGTTCTAG | 1.95 Kd / Kd of best base at the position | – |
| GACCATTGGTCTTG | 54.3 Kd / Kd of best base at the position | – |
| GTCCATTGTTCTTG | 1.08 Kd / Kd of best base at the position | – |
| GACCATTATTCTTG | 14.1 Kd / Kd of best base at the position | – |
| GACCATCGTTCTTG | 34.5 Kd / Kd of best base at the position | – |
| GACCATTGTGCTTG | 11.9 Kd / Kd of best base at the position | – |
| GACCAGTGTTCTTG | 33 Kd / Kd of best base at the position | – |
| GACCTTTGTTCTTG | 2.8 Kd / Kd of best base at the position | – |
| GAACATTGTTCTTG | 10.5 Kd / Kd of best base at the position | – |
| GACCATTGTACTTG | 8.66 Kd / Kd of best base at the position | – |
| GACCATTGCTCTTG | 46 Kd / Kd of best base at the position | – |
| GACCATTGTTCTTC | 1.12 Kd / Kd of best base at the position | – |
| GACCATTGTTCTTG | – | ~2.3 |
| GACCATTTTTCTTG | 40.5 Kd / Kd of best base at the position | – |
| GACCATTGTTCCTG | 3.75 Kd / Kd of best base at the position | – |
| GAGCATTGTTCTTG | 2.52 Kd / Kd of best base at the position | – |
| GACCATTGTTCATG | 2.96 Kd / Kd of best base at the position | – |
| GACCATTGTTGTTG | 3.32 Kd / Kd of best base at the position | – |
| GACCATGGTTCTTG | 39.1 Kd / Kd of best base at the position | – |

| Sequence | binding signal | Kd [nM] |
| --- | --- | --- |
| GACCATTGTTTTTG | 2.05 Kd / Kd of best base at the position | – |
| TACCATTGTTCTTG | 1.36 Kd / Kd of best base at the position | – |
| GACCCTTGTTCTTG | 32.5 Kd / Kd of best base at the position | – |
| AACCATTGTTCTTG | 1.37 Kd / Kd of best base at the position | – |
| GATCATTGTTCTTG | 2.05 Kd / Kd of best base at the position | – |
| GACAATTGTTCTTG | 10.4 Kd / Kd of best base at the position | – |
| GACCATTGTTCTGG | 1.95 Kd / Kd of best base at the position | – |
| GCCCATTGTTCTTG | 1.11 Kd / Kd of best base at the position | – |
| GACCATTGTTCGTG | 3.61 Kd / Kd of best base at the position | – |
| GACCATTCTTCTTG | 17.3 Kd / Kd of best base at the position | – |
| GACCATTGTTCTTT | 1.16 Kd / Kd of best base at the position | – |
| CACCATTGTTCTTG | 1.12 Kd / Kd of best base at the position | – |
| GACCATTGTTCTTA | 1.16 Kd / Kd of best base at the position | – |
| GACTATTGTTCTTG | 2.24 Kd / Kd of best base at the position | – |
| GACCGTTGTTCTTG | 26 Kd / Kd of best base at the position | – |
| GACCATTGTTCTCG | 1.79 Kd / Kd of best base at the position | – |
| GACCATTGTCCTTG | 8.08 Kd / Kd of best base at the position | – |
| GGCCATTGTTCTTG | 1.18 Kd / Kd of best base at the position | – |

molecular target: T1, Slp1-FL (Drosophila melanogaster, UniProt P32030); assay: as above; details: tags: N-GST (pGEX-6P-1, kept); dsDNA, one strand shown
T1 sequence: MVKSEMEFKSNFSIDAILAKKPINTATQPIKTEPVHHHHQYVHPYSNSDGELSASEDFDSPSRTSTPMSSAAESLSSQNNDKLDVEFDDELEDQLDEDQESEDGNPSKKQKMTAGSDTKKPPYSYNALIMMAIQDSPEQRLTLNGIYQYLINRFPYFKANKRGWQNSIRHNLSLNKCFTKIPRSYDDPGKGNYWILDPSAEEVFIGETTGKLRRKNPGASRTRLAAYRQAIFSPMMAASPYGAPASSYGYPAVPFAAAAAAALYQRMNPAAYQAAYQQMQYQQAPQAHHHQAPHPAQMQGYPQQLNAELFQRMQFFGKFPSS

| Sequence | binding signal |
| --- | --- |
| ACGTGTTTCCACTTA | 15.2 Kd / Kd of best base at the position |
| ACGTGTTTAGACTTA | 19.7 Kd / Kd of best base at the position |
| ACGTGTTTGCACTTA | 23.1 Kd / Kd of best base at the position |
